Test results as given in PubChem BioAssay AID1851 (National Center for Advancing Translational Sciences (NCATS), 2009).
Where “and” joins values, the source holds several entries; their conditions need not be identical. Equal values may be shown once. About 5,800 (36%) of roughly 16,000 compounds were called active. Another 23% or so got no clear call; they are omitted. The list shows a part of the results. Unmarked numbers belong to inactive results. The call rests on the fitted dose curve; in most records, active means well fitted curve in the direction sought with a large enough effect; inconclusive means small, poorly fitted or top-dose-only effect, or effect the other way; inactive means no such curve, though single readings can be large or run the other way.

Biological target: Cytochrome P450 2C19 (Homo sapiens) (UniProt P33261)
Sequence (P33261 whole entry, looked up): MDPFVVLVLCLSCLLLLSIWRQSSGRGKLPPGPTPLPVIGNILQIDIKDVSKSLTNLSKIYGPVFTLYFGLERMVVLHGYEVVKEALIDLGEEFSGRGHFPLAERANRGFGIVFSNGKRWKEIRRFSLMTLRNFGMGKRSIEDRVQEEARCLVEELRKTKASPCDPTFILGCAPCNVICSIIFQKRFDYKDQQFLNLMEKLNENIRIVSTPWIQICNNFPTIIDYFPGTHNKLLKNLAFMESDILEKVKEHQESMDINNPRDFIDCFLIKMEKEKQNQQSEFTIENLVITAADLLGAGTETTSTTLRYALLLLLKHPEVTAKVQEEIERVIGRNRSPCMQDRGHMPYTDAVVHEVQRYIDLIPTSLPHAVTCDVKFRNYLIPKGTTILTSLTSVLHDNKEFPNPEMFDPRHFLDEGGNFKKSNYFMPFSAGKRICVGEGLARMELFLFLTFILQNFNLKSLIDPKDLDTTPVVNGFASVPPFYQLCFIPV
Test: Cytochrome panel assay with activity outcomes
Conditions: recombinant CYP, pro-luciferin dealkylation, luminescence, p450-cyp2c19; series mostly up to 57.1 µM
On the % scale 0 is the no-effect control and ±100 the full control effect.

Row | SMILES | AC50 | activity, negative = inhibition
1 | CCC/C=C(\CCC)C(NS(=O)(=O)c1ccccc1)c1ccc(C(F)(F)F)cc1 (stereo not given) | 7.94 µM (active) | 
2 | O=C(N/N=C/c1ccccn1)c1ccco1 | inactive | 
3 | C/C(=N\NC(=S)Nc1cccc(C)c1)c1ccccc1 | 0.447 µM (active) | 
4 | CN(C)c1oc(-c2ccccc2)nc1C#N | 15.8 µM (active) | 
5 | COc1cc(Cl)c(CC(=O)c2c[nH]c3ccccc23)cc1OC | 1 µM (active) | 
6 | Cc1cnc(NC(=O)CSc2ccc(Cl)cc2)s1 | 2 µM (active) | 
7 | Cc1ccc(C(=O)C(OC(=O)CCC(=O)Nc2cccc(C)c2)c2ccccc2)cc1 (stereo not given) | 11.2 µM (active) | 
8 | COc1ccc(C2=C(C#N)C(=O)OC2)cc1 | inactive | 
9 | COCCN(C(=O)C(C)C)c1nnc(-c2ccc(C)cc2)s1 | 7.94 µM (active) | 
10 | O=C(CCNS(=O)(=O)c1cccs1)N1CCCCCC1 | 3.16 µM (active) | 
11 | CC1(C)Cc2c(sc3c2C(=O)N(c2ccccc2)C2=NCCN23)CS1 | inactive | 
12 | CCOC(=O)Nc1ccc2c(c1)N(C(=O)CCN1CCOCC1)c1ccccc1S2 | inactive | 
13 | CO[C@@H]1COC(=O)[C@@H](CCSC)NC(=O)C/C=C\[C@@H](C)COC(=O)CCC[C@H]1C |  | -34.5% [at 11.4 µM]
14 | CC1=C[N+](=O)c2ccccc2[N+]1=O |  | 5.82% [at 11.4 µM]
15 | O=C(CN1CCc2ccccc21)NC(=O)NCc1ccco1 | 7.94 µM (active) | 
16 | CC1(C)SC(=S)N(NC(=O)Nc2ccccc2)C1N(O)C(=O)Nc1ccccc1 (stereo not given) | 14.1 µM (active) | 
17 | COc1ccc2c(Cc3c4ccccc4cc4ccccc34)cncc2c1O | 2.51 µM (active) | 
18 | COC(=O)c1sccc1NC(=O)CSc1ccc(Cl)cc1 | 7.08 µM (active) | 
19 | c1ccc(-n2cnc3cc(NCc4cccs4)ccc32)cc1 | 2.82 µM (active) | 
20 | CS(=O)(=O)N1CCC2(CC1)CN(C(c1ccccc1)c1ccccc1)C2 | inactive | 
21 | CCOC(=O)c1cnc2c(cnn2C)c1NCCCN(C)C | inactive | 
22 | COCC(=O)N1CCC[C@@]2(CCN(c3ncccn3)C2)C1 | inactive | 

Row | SMILES | AC50 | activity, negative = inhibition
23 | C(=Nc1cnc2ccccc2c1)c1ccc2ccccc2n1 |  | 34% [at 11.4 µM]
24 | C=CCNc1nc(-c2ccc(Cl)cc2)cs1 | 3.16 µM (active) | 
25 | COC(=O)Nc1ccc2[nH]cc(CCNC(C)=O)c2c1 | inactive | 
26 | O=C(OCC(=O)c1ccc([N+](=O)[O-])cc1)/C(=C\c1ccc(Cl)cc1)NC(=O)c1ccccc1 | 3.98 µM (active) | 
27 | O=C(NC1CCCCC1)C1CC=CCC1C(=O)OCC(Cl)=C(Cl)Cl (stereo not given) | 10 µM (active) | 
28 | O=C(NCc1ccco1)Nc1cccs1 | 11.2 µM (active) | 
29 | N#CC1=C(SCC(N)=O)NC2=C(C(=O)c3ccccc32)C1c1ccc(Cl)cc1 (stereo not given) | 3.98 µM (active) | 
30 | CCCCC1CC(/C(C)=N/NC(N)=O)OC1=O (stereo not given) | inactive | 
31 | Cc1nnc(-c2cccc(Br)c2)c2cn(-c3ccccc3Cl)nc12 | 1.78 µM (active) | 
32 | Cn1c(-c2ccc(CN3CCCCC3)o2)nc2ccccc21 | inactive | 
33 | O=C(c1ccc(S(=O)(=O)N2CCCCCC2)cc1)N1CCC(CN2C(=O)c3cccc4cccc(c34)C2=O)CC1 | inactive | 
34 | O=C(Nc1cc(C(=O)Nc2ccc(S(=O)(=O)O)cc2S(=O)(=O)O)cc(C(=O)Nc2ccc(S(=O)(=O)O)cc2S(=O)(=O)O)c1)Nc1cc(C(=O)Nc2ccc(S(=O)(=O)O)cc2S(=O)(=O)O)cc(C(=O)Nc2ccc(S(=O)(=O)O)cc2S(=O)(=O)O)c1 | inactive | 
35 | COC(=O)c1cc(NC(=O)CC2NC3CCCCC3NC2=O)cc(C(=O)OC)c1 (stereo not given) | inactive | 
36 | CC(C)CCNC(=S)NC1CCCC1 | 10 µM (active) | 
37 | CN(C)CCCN1CCC2(CCC(C(C)(C)C)CC2)CC1 |  | 40.8% [at 11.4 µM]
38 | O=C(Nc1cccc(F)c1)N1CC2(CCN(C(=O)c3csnn3)CC2)C1 | inactive | 
39 | O=c1oc2cc(Oc3c([N+](=O)[O-])cc(C(F)(F)F)cc3[N+](=O)[O-])ccc2c2c1CCCC2 | 2.82 µM (active) | 
40 | O=C(O)[C@@H]1[C@@H]2C[C@H]([C@@H](Br)[C@H]2N2C(=O)CCC2=O)[C@@H]1C(=O)O |  | 39.9% [at 11.4 µM]
41 | COCCCNC(=O)/C=C/c1ccc(Cl)cc1 | inactive | 
42 | CCOC(=O)[C@@]12C[C@@H]1/C(=N/O)c1ccccc1O2 | inactive | 
43 | COc1ccccc1C1=NOC(COC(=O)c2ccc3ccccc3n2)C1 (stereo not given) | 15.8 µM (active) | 
44 | C=C(C)CN(CC#N)CC(=C)C |  | 27.9% [at 11.4 µM]

Row | SMILES | AC50 | activity, negative = inhibition
45 | O=c1cc(-c2ccccc2)[nH]n1-c1ccc([N+](=O)[O-])cc1 | 8.91 µM (active) | 
46 | CC(C)(C)CC(C)(C)c1ccc(O)c(C[N+](C)(C)[O-])c1 |  | -6.26% [at 11.4 µM]
47 | O=c1c(-c2ccc(F)cc2)nc2cncnc2n1C1CC1 | inactive | 
48 | Cn1cc(-c2nc3cnc(Oc4ccccc4)nc3n(C)c2=O)c2ccccc21 | inactive | 
49 | CCOC(=O)O[C@]1(C(=O)COC(=O)CC)CC[C@@H]2[C@@H]3CCC4=CC(=O)C=C[C@@]4(C)[C@H]3[C@H](O)C[C@]21C | inactive | 
50 | CO[C@@H]1COC(=O)C/C=C\[C@H](C)[C@@H](NS(=O)(=O)c2ccc(C)cc2)COC(=O)C/C=C\[C@@H]1C |  | -12.5% [at 11.4 µM] and -34.1% [at 11.4 µM]
51 | c1ccc(N2CCN(CCCOc3ccc4c(c3)OCO4)CC2)cc1 | 5.01 µM (active) | 
52 | CCOC(=O)C1CCN(C(=O)C2CCN(c3nc4ccc(OC)cc4s3)CC2)CC1 | 11.2 µM (active) | 
53 | O=C(NCCNC[C@@H](O)COc1ccc(O)cc1)N1CCOCC1 | inactive | 
54 | CO/N=C\[C@@H](NS(=O)(=O)c1ccc(C)cc1)[C@H](C)/C=C\CC(=O)OC | 3.16 µM (active) | 
55 | C#CCCCO/N=C1/C[C@@H](O)[C@@H](O)[C@@H]2[C@@H]3C(=O)N(CCC(=O)OCC)C(=O)[C@H]3CC[C@H]12 |  | 2.13% [at 11.4 µM]
56 | COc1cccc2c1C(=O)c1c(O)c3c(c(O)c1C2=O)C[C@@](O)(C(=O)CO)C[C@H]3O[C@H]1C[C@@H](N)[C@H](O)[C@@H](C)O1.[W] |  | 9.1% [at 11.4 µM]
57 | NS(=O)(=O)c1ccc(N=Nc2nc3[nH]c(=O)[nH]c(=O)c3[nH]2)cc1 |  | -0.933% [at 11.4 µM]
58 | Cc1nc2ccccc2nc1-c1ccc(N=[N+]([O-])c2ccc(-c3nc4ccccc4nc3C)cc2)cc1 |  | 64.3% [at 11.4 µM]
59 | Cc1ccc(C(=O)N2C3C=CC(C3)C2(C(F)(F)F)C(F)(F)F)cc1 (stereo not given) | 15.8 µM (active) | 
60 | COc1ccc(-n2c(=O)c(-c3cn(C)c4ccccc34)nc3cncnc32)cc1 | 15.8 µM (active) | 
61 | O=C1c2cccnc2C(O)N1C1CCCCC1 (stereo not given) | inactive | 
62 | CCOC(=O)N/N=C1/C[C@@H](O)[C@@H](O)[C@@H]2[C@@H]3C(=O)N(CC)C(=O)[C@H]3CC[C@H]12 |  | -7.53% [at 11.4 µM]
63 | O=C(Nc1ncc(Cc2cc(Cl)ccc2Cl)s1)c1ccc([N+](=O)[O-])cc1 | 2 µM (active) | 
64 | CN(C)CCCn1cnc2cc(Cl)c(Cl)cc21 |  | 51.6% [at 11.4 µM]
65 | O=C(O)/C=C\C(=O)N1Cc2cc3ccccc3nc2C1 |  | 21.9% [at 11.4 µM]
66 | Fc1ccccc1NC(=S)NCCc1ccccc1 | 3.16 µM (active) | 

Row | SMILES | AC50 | activity, negative = inhibition
67 | O=C(Nc1cccc(F)c1)N1CCCC2(CCNCC2)C1 | inactive | 
68 | N[C@H](Cc1ccc(Cl)cc1)C(=O)O | inactive | 
69 | CCn1c(CC(=O)Nc2ccc(C)cc2)nnc1SCC(=O)Nc1nc(C)cs1 | inactive | 
70 | COc1ccc2[nH]cc(CCNc3nc(-c4ccccc4OC)nc4ccccc34)c2c1 | 5.01 µM (active) | 
71 | O=C(O)[C@@H]1CCCN1 |  | 19.4% [at 11.4 µM]
72 | CN(C)C[C@H]1CCC2=C(C1=O)C(c1ccc(Cl)c(Cl)c1)C1=C(CC[C@H](CN(C)C)C1=O)O2 |  | 13.9% [at 11.4 µM]
73 | Cn1c(=O)n(C)c2cc([N+](=O)[O-])c(N3CCN(C(=O)c4ccccc4Cl)CC3)cc21 | 17.8 µM (active) | 
74 | COc1ccc(CC(=O)Nc2cccc(/C(C)=N/NC(=O)c3cccc([N+](=O)[O-])c3)c2)cc1 | 14.1 µM (active) | 
75 | CCN1CCN(c2cc(=O)n(-c3cc(Cl)ccc3C)c(=O)[nH]2)CC1 | inactive | 
76 | COc1ccccc1-c1ccc2ncnc(Nc3ccccc3)c2c1 | 5.01 µM (active) | 
77 | Cc1ccccc1-c1cc(NCc2cccnc2)ncn1 | 10 µM (active) | 
78 | Cc1ccccc1-c1cc(NCc2ccccc2)ncn1 | 3.16 µM (active) | 
79 | Cn1cc(-c2nc3cnc(N4CCNCC4)nc3n(-c3ccccc3)c2=O)c2ccccc21 | inactive | 
80 | COc1ccc(NC(=O)N2CC[C@@]3(CCCN(C(=O)c4cc(C(F)(F)F)cc(C(F)(F)F)c4)C3)C2)cc1 | inactive | 
81 | O=C(NCCCn1ccnc1)c1ccc(Br)c(S(=O)(=O)N2CCOCC2)c1 | 17.8 µM (active) | 
82 | O=C(Cn1ccc(=O)[nH]c1=O)Nc1ccc(C(=O)O)c(O)c1 |  | 40.8% [at 11.4 µM]
83 | CCN1C(=O)[C@H]2[C@H]3[C@H](O)[C@H](O)C/C(=N/OC[C@@H](O)COCc4ccco4)[C@H]3CC[C@@H]2C1=O |  | -33.5% [at 11.4 µM]
84 | COc1cccc(-c2ccc3ncnc(NCc4cccnc4)c3c2)c1 | 0.0126 µM (active) | 
85 | CCCNC(=S)Nc1ccc(Br)cc1 | 7.94 µM (active) | 
